Screening data: PubChem BioAssay, several laboratories
Only some compounds are listed: those with a hit (about 1.8% of all), similar ones and a draw of the others.
MazF activator = MazEF (E. coli) toxin RNase activation; P0AE70; FAM/BHQ RNA-DNA oligo cleavage fluorescence, 5 h; activation, % at 20 µM; actives 0.32% (n = 350,000); in the data active means activation above about 50%
Target sequence (P0AE70 whole entry, looked up): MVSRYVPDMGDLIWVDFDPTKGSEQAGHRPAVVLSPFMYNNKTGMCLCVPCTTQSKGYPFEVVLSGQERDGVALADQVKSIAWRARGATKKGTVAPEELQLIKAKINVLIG
VHR inh abs = DUSP3 (human) phosphatase inhibition; AID 1654; inhibition, % at 13.3 µM; actives 0.52% (n = 290,000); recombinant VHR phosphatase, pNPP absorbance; P51452; in the data active means inhibition above about 50%
Target sequence (P51452 whole entry, looked up): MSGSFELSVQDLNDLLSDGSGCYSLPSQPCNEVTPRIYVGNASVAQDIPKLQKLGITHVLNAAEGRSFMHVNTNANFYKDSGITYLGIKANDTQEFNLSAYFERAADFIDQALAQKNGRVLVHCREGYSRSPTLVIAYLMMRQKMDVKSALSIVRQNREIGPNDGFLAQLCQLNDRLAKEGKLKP
PrPC surface inh = cell surface PrPC inhibition, primary TR-FRET screen; AID 720596; inhibition, % at 13.8 µM; P04156; TR-FRET read-out; actives 0.43% (n = 370,000); in the data active means inhibition above about 24%; further: 0% = median of the test wells and 100% = reference compound wells
CCHFV vOTU inh = blocks the CCHF virus ovarian tumor domain protease. CCHFV vOTU protease, Pep-AMC fluorescence. inhibition, % at 11.5 µM. actives 0.55% (n = 370,000). AID 651958; in the data active means inhibition above about 30%; further: 0% = vehicle wells with enzyme and 100% = no enzyme wells
BH1578 lux ind = quorum light induction in luxS cqsA deficient V. cholerae; V. cholerae BH1578 lux reporter, luminescence, 6 h; activation, % at 18.7 µM; actives 0.16% (n = 350,000); AID 588436; in the data active means activation mostly above about 9.7%, no sharp cut-off
Yp Topo-I inh = inhibitors of Yersinia pestis topoisomerase I; AID 504884; Y. pestis Topo-I cleavage product accumulation, plate reader; activity, % at 10 µM; actives 0.064% (n = 360,000); in the data active means activity above about 50%, passing the limit was not always enough
* hit, by the source's call.

CCN(CC)c1ccc(/C=N/NS(=O)(=O)c2ccc(C)c([N+](=O)[O-])c2)cc1 was read as MazF activator 7.1, VHR inh abs 30.5, PrPC surface inh 5.2, CCHFV vOTU inh -10.4, BH1578 lux ind -0.1 and Yp Topo-I inh 21.4.
Screening O=C1C(=O)N(CCCn2ccnc2)C(c2ccc(Br)cc2)/C1=C(\O)c1ccc2c(c1)OCCO2 (centres undefined) returned MazF activator -3.6, VHR inh abs -15.5, PrPC surface inh 15.6, CCHFV vOTU inh 23.0, BH1578 lux ind inactive and Yp Topo-I inh 2.5.
Screening Cc1cc(NC(=O)CSc2nc(-c3ccc(Cl)cc3)cs2)no1 returned MazF activator 77.4*, VHR inh abs 17.9, PrPC surface inh 3.8, CCHFV vOTU inh 3.7, BH1578 lux ind inactive and Yp Topo-I inh 15.0.
`Nc1c(C(=O)c2ccc(Br)s2)oc2ccccc12` gave MazF activator 63.9*, VHR inh abs 27.7, PrPC surface inh 5.0, CCHFV vOTU inh -8.8, BH1578 lux ind inactive and Yp Topo-I inh 4.4.
For COc1ccc2c(c1)C(c1cccs1)=NNC(c1ccncc1)=N2 the results were MazF activator 241.5*, VHR inh abs 43.6, PrPC surface inh -0.6, CCHFV vOTU inh 2.3, BH1578 lux ind inactive and Yp Topo-I inh -6.9.
`CCCC1CCC2(CC1)CCC2OC(=S)Nc1ccc(Br)cc1` (centres undefined) gave PrPC surface inh 7.1.
Screening O=C(CSc1nnc2scc(-c3ccccc3)n12)c1ccc2c(c1)OCCO2 returned MazF activator 54.8*, VHR inh abs 25.0, PrPC surface inh -2.4, CCHFV vOTU inh 2.3, BH1578 lux ind 16.0 and Yp Topo-I inh 10.2.
For Cc1ccc(NC(=O)CC2S/C(=N/N=C/c3ccco3)NC2=O)cc1Cl (centres undefined) the results were MazF activator -7.2, VHR inh abs 8.5, PrPC surface inh 1.6, CCHFV vOTU inh -0.1, BH1578 lux ind inactive and Yp Topo-I inh -3.7.
`CC(C)n1cnc2c(oc3ccccc32)c1=O` gave MazF activator 1.1, VHR inh abs -2.4, PrPC surface inh -0.3, CCHFV vOTU inh -1.9, BH1578 lux ind inactive and Yp Topo-I inh -0.6.
Screening Cc1ccc(O)c(Nc2nc(-c3ccccc3)nc3ccccc23)c1 returned MazF activator 16.5, VHR inh abs 5.8, PrPC surface inh 1.6, CCHFV vOTU inh 0.5, BH1578 lux ind -0.8 and Yp Topo-I inh -6.0.
For CCOC(=O)C(C)n1cnc2c(oc3ccccc32)c1=O (centres undefined) the results were MazF activator -8.6, VHR inh abs 51.0*, PrPC surface inh -5.7, CCHFV vOTU inh 9.4, BH1578 lux ind inactive and Yp Topo-I inh -0.3.
C=CCOc1ccc(C2C(C(=O)c3cccs3)=C(O)C(=O)N2c2nnc(C)s2)cc1 (centres undefined) was read as MazF activator 315.0*, PrPC surface inh 0.9, CCHFV vOTU inh 17.4, BH1578 lux ind -0.3 and Yp Topo-I inh -3.2.
Screening CCn1c(COc2ccc(C)cc2)nnc1SCC(=O)Nc1ccc(Oc2ccccc2)cc1 returned PrPC surface inh -1.6 and CCHFV vOTU inh -0.3.
`CC(=O)c1cccc(NC(=O)CCc2nnc3ccc(NCc4ccc5c(c4)OCO5)nn23)c1` gave MazF activator -22.1, VHR inh abs 56.8*, PrPC surface inh -0.8, CCHFV vOTU inh 5.1, BH1578 lux ind inactive and Yp Topo-I inh 72.9*.
For Cc1ccc(S(=O)(=O)/N=c2\sccn2C)cc1 the results were MazF activator -0.1, VHR inh abs 4.9, PrPC surface inh 1.2, CCHFV vOTU inh 3.1, BH1578 lux ind 46.1* and Yp Topo-I inh 3.4.
Screening O=C(Cc1nnc(NC(=O)Nc2ccccc2)s1)NCc1ccccc1 returned MazF activator -4.7, VHR inh abs 57.9*, PrPC surface inh -4.9, CCHFV vOTU inh -7.1, BH1578 lux ind inactive and Yp Topo-I inh 9.3.
`Cc1ccc(CN2C3CCCC2CC(NC(=O)c2ccc(F)cc2)C3)cc1` (centres undefined) gave MazF activator -11.0, VHR inh abs -8.3, PrPC surface inh 2.5, CCHFV vOTU inh -0.2, BH1578 lux ind inactive and Yp Topo-I inh -0.2.
For Clc1cccc(-c2ccc(CNCc3ccccn3)o2)c1 the results were MazF activator 2.1, VHR inh abs 1.0, PrPC surface inh -0.9, CCHFV vOTU inh -5.4, BH1578 lux ind 0.0 and Yp Topo-I inh 14.8.
`Cn1c(SCC(=O)NNC(=O)Cc2ccccc2)nnc1-c1ccccc1` gave MazF activator 2.0, VHR inh abs 5.6, PrPC surface inh 2.7, CCHFV vOTU inh -11.3, BH1578 lux ind 30.6* and Yp Topo-I inh -1.5.
